Measurements from the supplement of paper PMC12645437, “Orthogonal IMiD-Degron Pairs Induce Selective Protein Degradation in Cells” (ACS Chemical Biology, 2025).
In all, about 8,300 sequences were measured (“log2 fold change of degron read counts, EGFP-low vs EGFP+ sorted cells (limma voom), compound-induced degradation”: median about -1.1, highest 2% from about 3.2 on). This excerpt belongs to a sample that is enriched for the highest values.

T1: CRBN, Q96SW2
T1 chain: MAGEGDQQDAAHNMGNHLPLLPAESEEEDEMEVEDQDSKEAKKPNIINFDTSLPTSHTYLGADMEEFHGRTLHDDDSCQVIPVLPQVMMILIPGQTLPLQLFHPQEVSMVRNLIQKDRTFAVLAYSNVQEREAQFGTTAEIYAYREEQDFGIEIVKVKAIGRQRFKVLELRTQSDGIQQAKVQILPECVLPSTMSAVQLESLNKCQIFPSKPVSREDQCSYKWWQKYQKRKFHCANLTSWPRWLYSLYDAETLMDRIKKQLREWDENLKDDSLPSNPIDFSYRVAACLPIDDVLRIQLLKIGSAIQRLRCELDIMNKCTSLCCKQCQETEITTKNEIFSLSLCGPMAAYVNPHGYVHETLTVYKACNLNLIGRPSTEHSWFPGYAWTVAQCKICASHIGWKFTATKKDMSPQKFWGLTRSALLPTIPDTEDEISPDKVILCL

B1: 46F_47Q_49N_50Q_52G_53R_54E_55F_67L_, Q9UKT9 (peptide)
chain: FQCNQCGREFTQKGNLLRHIKL
B2: 46F_47D_49E_50Q_52G_53A_54C_55F_67L_, Q9UKT9 (peptide)
chain: FDCEQCGACFTQKGNLLRHIKL
B3: 46F_47G_49D_50I_52G_53A_54A_55F_67L_, Q9UKT9 (peptide)
chain: FGCDICGAAFTQKGNLLRHIKL
B4: 46L_47L_49P_50I_52G_53F_54P_55C_67L_, Q9UKT9 (peptide)
chain: LLCPICGFPCTQKGNLLRHIKL
B5: 46F_47D_49N_50Q_52G_53A_54T_55F_67L_, Q9UKT9 (peptide)
chain: FDCNQCGATFTQKGNLLRHIKL
B6: 46F_47W_49P_50I_52G_53H_54R_55F_67L_, Q9UKT9 (peptide)
chain: FWCPICGHRFTQKGNLLRHIKL
B7: 46L_47A_49N_50Q_52G_53F_54F_55C_67L_, Q9UKT9 (peptide)
chain: LACNQCGFFCTQKGNLLRHIKL
B8: 46F_47H_49E_50I_52G_53R_54P_55F_67L_, Q9UKT9 (peptide)
chain: FHCEICGRPFTQKGNLLRHIKL
B9: 46F_47T_49S_50V_52G_53H_54S_55F_67L_, Q9UKT9 (peptide)
chain: FTCSVCGHSFTQKGNLLRHIKL
B10: 46F_47F_49E_50V_52G_53A_54R_55F_67L_, Q9UKT9 (peptide)
chain: FFCEVCGARFTQKGNLLRHIKL
B11: 46F_47E_49E_50V_52G_53A_54R_55F_67L_, Q9UKT9 (peptide)
chain: FECEVCGARFTQKGNLLRHIKL
B12: 46F_47W_49E_50V_52G_53A_54R_55F_67L_, Q9UKT9 (peptide)
chain: FWCEVCGARFTQKGNLLRHIKL
B13: 46F_47I_49E_50V_52G_53A_54R_55F_67L_, Q9UKT9 (peptide)
chain: FICEVCGARFTQKGNLLRHIKL
B14: 46F_47Y_49E_50V_52G_53A_54R_55F_67L_, Q9UKT9 (peptide)
chain: FYCEVCGARFTQKGNLLRHIKL
B15: 46F_47F_49E_50V_52G_53A_54L_55F_67L_, Q9UKT9 (peptide)
chain: FFCEVCGALFTQKGNLLRHIKL
B16: 46F_47Y_49E_50V_52G_53A_54L_55F_67L_, Q9UKT9 (peptide)
chain: FYCEVCGALFTQKGNLLRHIKL
B17: 46F_47Y_49E_50V_52G_53A_54D_55F_67L_, Q9UKT9 (peptide)
chain: FYCEVCGADFTQKGNLLRHIKL
B18: 46F_47C_49E_50V_52G_53A_54R_55F_67L_, Q9UKT9 (peptide)
chain: FCCEVCGARFTQKGNLLRHIKL
B19: 46F_47D_49E_50V_52G_53A_54R_55F_67L_, Q9UKT9 (peptide)
chain: FDCEVCGARFTQKGNLLRHIKL
B20: 46F_47W_49E_50V_52G_53A_54D_55F_67L_, Q9UKT9 (peptide)
chain: FWCEVCGADFTQKGNLLRHIKL
B21: 46F_47W_49E_50V_52G_53A_54L_55F_67L_, Q9UKT9 (peptide)
chain: FWCEVCGALFTQKGNLLRHIKL
B22: 46F_47L_49E_50V_52G_53A_54E_55F_67L_, Q9UKT9 (peptide)
chain: FLCEVCGAEFTQKGNLLRHIKL
B23: 46F_47Y_49P_50I_52G_53R_54S_55F_67L_, Q9UKT9 (peptide)
chain: FYCPICGRSFTQKGNLLRHIKL
B24: 46F_47H_49N_50Q_52G_53H_54Y_55F_67L_, Q9UKT9 (peptide)
chain: FHCNQCGHYFTQKGNLLRHIKL
B25: 46F_47Y_49P_50I_52G_53R_54M_55F_67L_, Q9UKT9 (peptide)
chain: FYCPICGRMFTQKGNLLRHIKL
B26: 46F_47Q_49E_50V_52G_53A_54R_55F_67L_, Q9UKT9 (peptide)
chain: FQCEVCGARFTQKGNLLRHIKL
B27: 46F_47L_49E_50V_52G_53A_54R_55F_67L_, Q9UKT9 (peptide)
chain: FLCEVCGARFTQKGNLLRHIKL
B28: 46F_47A_49E_50V_52G_53A_54D_55F_67L_, Q9UKT9 (peptide)
chain: FACEVCGADFTQKGNLLRHIKL
B29: 46F_47M_49E_50V_52G_53A_54R_55F_67L_, Q9UKT9 (peptide)
chain: FMCEVCGARFTQKGNLLRHIKL
B30: 46F_47N_49E_50V_52G_53A_54R_55F_67L_, Q9UKT9 (peptide)
chain: FNCEVCGARFTQKGNLLRHIKL
B31: 46F_47G_49E_50V_52G_53A_54D_55F_67L_, Q9UKT9 (peptide)
chain: FGCEVCGADFTQKGNLLRHIKL
B32: 46F_47V_49E_50V_52G_53A_54R_55F_67L_, Q9UKT9 (peptide)
chain: FVCEVCGARFTQKGNLLRHIKL
B33: 46F_47A_49E_50V_52G_53A_54L_55F_67L_, Q9UKT9 (peptide)
chain: FACEVCGALFTQKGNLLRHIKL
B34: 46F_47G_49E_50V_52G_53A_54R_55F_67L_, Q9UKT9 (peptide)
chain: FGCEVCGARFTQKGNLLRHIKL
B35: 46F_47A_49E_50V_52G_53A_54R_55F_67L_, Q9UKT9 (peptide)
chain: FACEVCGARFTQKGNLLRHIKL
B36: 46F_47G_49E_50V_52G_53A_54L_55F_67L_, Q9UKT9 (peptide)
chain: FGCEVCGALFTQKGNLLRHIKL
B37: 46F_47K_49E_50V_52G_53A_54R_55F_67L_, Q9UKT9 (peptide)
chain: FKCEVCGARFTQKGNLLRHIKL

Target: T1, CRBN, Q96SW2
Assay: log2 fold change of degron read counts, EGFP-low vs EGFP+ sorted cells (limma voom), compound-induced degradation; higher = more compound-induced degradation of the degron-EGFP fusion; degrons are variants of IKZF1/3 zinc finger 2; compound dose not given here
Settings: Jurkat, 18 h
[1] = compound: compound 19 (5-tert-butyl-thalidomide)
[2] = compound: compound 22 (5-morpholino-thalidomide)
[3] = compound: compound 33 (diphenyl IMiD analogue)
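Also: pooled lentiviral library of zinc finger degron-EGFP fusions in mCherry-positive Jurkat cells, FACS-sorted after compound exposure, with degron abundance counted by next-generation sequencing.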

Row | Sequence | log2 fold change of degron read counts [1] | log2 fold change of degron read counts [2] | log2 fold change of degron read counts [3] | log2 fold change of degron read counts (compound: thalidomide)
1 | B1 | -3.47 | -3.04 | -3.68 | -2.95
2 | B2 | -1.94 | -2.86 | -2.08 | -2.3
3 | B3 | 1.51 | 0.584 | 0.961 | -0.234
4 | B4 | -0.669 | 1.1 | 1.61 | 2.14
5 | B5 | -2.56 | -3.15 | -3.02 | -2.62
6 | B6 | -0.606 | 0.31 | -0.595 | -0.478
7 | B7 | -0.913 | -1.22 | -1.37 | -0.847
8 | B8 | 1.69 | 0.386 | 0.306 | -0.468
9 | B9 | -2.98 | -3.17 | -2.89 | -2.9
10 | B10 | 3.78 | 3.71 | 1.69 | 2.19
11 | B11 | 1.13 | -0.689 | 1.27 | 3.29
12 | B12 | 3.36 | 3.82 | 1.63 | 1.59
13 | B13 | 0.108 | 2.04 | 1.51 | 2.6
14 | B14 | 3.84 | 3.8 | 2.26 | 1.95
15 | B15 | 2.55 | 2.63 | 1.79 | 0.407
16 | B16 | 3.18 | 3.03 | 2.24 | 0.431
17 | B17 | 0.695 | 1.02 | 0.125 | -1.36
18 | B18 | 3.05 | 3.02 | 1.45 | 2.9
19 | B19 | 3.09 | 1.52 | 0.571 | 2.08

Row | Sequence | log2 fold change of degron read counts [1] | log2 fold change of degron read counts [2] | log2 fold change of degron read counts [3] | log2 fold change of degron read counts (compound: thalidomide)
20 | B20 | -0.303 | 0.852 | -0.582 | -1.26
21 | B21 | 2.17 | 2.69 | 1.86 | -0.0715
22 | B22 | 0.493 | -1.2 | 0.235 | 1.01
23 | B23 | -1.81 | -2.36 | -1.67 | -2.4
24 | B24 | -2.17 | -2.71 | -2.16 | -1.62
25 | B25 | -0.787 | -1.23 | -0.675 | -1.57
26 | B26 | -0.109 | 1.95 | 1.42 | 3.71
27 | B27 | -0.109 | -1.35 | -0.123 | 2.09
28 | B28 | 1.11 | -1.42 | -1.53 | -1.97
29 | B29 | 0.167 | -0.178 | 1.48 | 1.48
30 | B30 | 2.12 | 0.955 | -0.805 | 0.249
31 | B31 | -1.71 | -2.17 | -0.906 | -1.3
32 | B32 | 1.35 | 2.78 | 0.984 | 3.25
33 | B33 | 1.98 | -0.613 | -0.457 | -1.05
34 | B34 | 3.86 | 2.74 | -0.6 | 1.27
35 | B35 | 3.91 | 3.03 | -0.415 | 1.17
36 | B36 | 2.18 | 0.893 | 1.4 | -0.493
37 | B37 | -1.76 | -3.02 | -3.44 | -1.87
